Drawing on PubChem BioAssay AID588335 (The Scripps Research Institute Molecular Screening Center, 2011), this text covers inhibition for 40 compounds.

The structures appear in SMILES notation. Out of some 360,000 compounds screened, about 4,500 (1.2%) were called active. No stated cut-off is given here; in the data, active means inhibition above about 30%; inactive means the rest. The list comes from a sample in which actives are over-represented; it also holds similar structures and randomly drawn compounds.

The experiment in a line: GDH-TPI coupling enzyme inhibitors, primary screen, artefact control for M. tuberculosis FBA inhibitor project, biochemical, absorbance, full deck (AID 588335).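 Further: 0% = DMSO wells and 100% = wells lacking the enzyme.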 Particulars: GDH-TPI coupled enzyme counterscreen, NADH absorbance; at 4.8 µM; stronger effect = higher value. For orientation: Counterscreens check selectivity or assay interference.
For `CN1C(=O)c2ccc(NC(=O)c3c(F)c(F)c(F)c(F)c3F)cc2C1=O`, the inhibition is 10.2% (inactive).

In the case of `CCOc1cc(C)ccc1OCc1nnc(SCC(=O)Nc2cccc(C(=O)O)c2)n1-c1ccccc1`, the inhibition was 5.71% (inactive).

Take `CN(C)c1ccc(/C=N/NC(=O)C(O)c2ccc(Br)cc2)cc1` (stereo not given): the inhibition is 30.4% (inactive).

`O=C1N(Cc2ccc3c(c2)OCO3)c2ccccc2C1(O)c1c[nH]c2ccccc12` (stereo not given): the inhibition was 7.18% (inactive).

On to `COc1ccc2c(c1)c(C(=O)N/N=C/c1cccs1)c(C)n2C`, for which the inhibition was 38.7% (active).

Consider `Cc1ccc(/C=N/NC(=S)Nc2cccc(S(=O)(=O)N(C)C)c2)o1`, for which the inhibition was 55.8% (active).

Turning to `CCOC(=O)c1sc(NC(=O)C2CSC3(C)CCC(=O)N23)nc1C` (stereo not given), the inhibition is 4.14% (inactive).

In the case of `Cc1ccc(/C=N/NC(=S)NC2CCCCC2)o1`, the inhibition was 32.4% (active).

On to `CCCCn1c(N)c(N2CCOCC2)c(=O)n(CC(=O)NCCc2ccccc2)c1=O`, for which the inhibition was 8.07% (inactive).

Take `Cc1c(C(=O)NCCCc2ccccc2)cccc1[N+](=O)[O-]`: the inhibition is 10% (inactive).

For `O=c1[nH]c2c(c(=O)n1-c1ccccc1)CCO2`, the inhibition is 6.88% (inactive).

For `O=C1C(=O)N(CCCN2CCOCC2)C(c2ccc([N+](=O)[O-])cc2)/C1=C(\O)c1ccc2c(c1)OCCO2` (stereo not given), the inhibition was 33.9% (active).

Consider `O=C1c2cccc3cccc(c23)C(=O)N1c1cccc(O)c1`, for which the inhibition is 24.8% (inactive).

For the compound `O=C(NC1CC1)C1=C[C@H](c2coc3ccccc3c2=O)C[C@H](OCCCCO)O1`, the inhibition was 1.68% (inactive).

In the case of `COc1cc2c(cc1OC)/C(=C/C(=O)c1ccc(NC(C)=O)cc1)NCC2`, the inhibition was 14% (inactive).

`Cc1cc(NCc2ccco2)n2c(nc3ccccc32)c1C#N`: the inhibition is 8.76% (inactive).

With `Cc1sc(NC(=O)C2=COCCO2)c(C#N)c1C`, the inhibition was 13.8% (inactive).

For the compound `O=C(Nc1ccc(Br)c2cccnc12)c1ccc(Cn2cc([N+](=O)[O-])cn2)o1`, the inhibition is 4.69% (inactive).

Regarding `Cc1cc(C)cc(OCC(=O)NNC(=O)c2cc3ccccc3oc2=O)c1`, the inhibition was 11.9% (inactive).

As to `CC(Oc1ccc2c(-c3ccccc3)cc(=O)oc2c1)C(=O)NC(Cc1c[nH]c2ccccc12)C(=O)O` (stereo not given), the inhibition is 15.9% (inactive).

For `O=C(CC(=O)c1cccnc1)c1ccccc1`, the inhibition was 31.5% (active).

For `Cc1csc(Nc2ccc(Cl)cc2)[n+]1-c1ccc(Cl)cc1`, the inhibition is 2.24% (inactive).

For `CC12CCC(=O)N1C(C(=O)NCCN1C(=O)S/C(=C\c3ccccc3F)C1=O)CS2` (stereo not given), the inhibition is 21.5% (inactive).

As to `Cc1cc(=O)oc(C)c1C(=O)NCCN(C)Cc1ccccc1`, the inhibition was 45.1% (active).

`CSc1ccccc1NC(=O)c1cnc2sc(C)cn2c1=O`: the inhibition was 32.6% (active).

As to `O=C(COC(=O)c1ccc(N2CCCC2=O)cc1)c1ccc(OC(F)F)cc1`, the inhibition is 2.55% (inactive).

On to `CCCCOc1ccc(N(CC(=O)NCC2CCCO2)C(=O)CCC(=O)Nc2cc(C)ccn2)cc1` (stereo not given), for which the inhibition was 12.4% (inactive).

As to `Cc1csc(CN(C)C(=O)CC2C(=O)NCCN2CC(C)(C)C)n1` (stereo not given), the inhibition was -0.64% (inactive).

Take `C=C(C)CNC(=S)/N=c1\scc(C)n1CC`: the inhibition was 13.2% (inactive).

Turning to `O=C(NCc1ccccc1Cl)C1CCN(c2ncnc3c2nc2n3CCCCC2)CC1`, the inhibition is -11.1% (inactive).

For the compound `Cc1c(N=Nc2ccc(N(C)C)cc2)c(=O)n(-c2ccccc2)n1C`, the inhibition was 7.74% (inactive).

In the case of `CCCCN(C(=O)C(CCSC)N1C(=O)c2ccccc2C1=O)c1c(N)n(CCC)c(=O)[nH]c1=O` (stereo not given), the inhibition was 6.94% (inactive).

With `CCOC(=O)c1ccn(-c2nc(-c3ccco3)cc(C(F)(F)F)n2)n1`, the inhibition is 35.1% (active).

As for `COc1ccc2c(c1)C(=O)CC(c1ccccc1)O2` (stereo not given), the inhibition is 0.86% (inactive).

Turning to `COc1ccc(/C=C(\NC(=O)c2ccccc2)C(=O)NCCN2CCOCC2)cc1OC`, the inhibition was 14.8% (inactive).

Regarding `O=C(NCCCN1CCCCC1)C1CCCN(c2ncnc3c2nc2n3CCCCC2)C1` (stereo not given), the inhibition was -16.5% (inactive).

On to `O=Cc1cn(CCOc2ccc(F)cc2)c2ccccc12`, for which the inhibition was 7.08% (inactive).

As for `O=C(N/N=C/c1cc([N+](=O)[O-])ccc1O)/C(=C\c1cccs1)NC(=O)c1ccccc1`, the inhibition is 15.7% (inactive).

With `CN(C(=O)CCn1c(=S)oc2ccccc21)C1CCCCC1`, the inhibition was 2.6% (inactive).

Take `CCN(c1ccc(NC(=O)COC(=O)CCc2nc3ccccc3n2-c2ccccc2)cc1)C(C)C`: the inhibition was 8.52% (inactive).

In general, inhibition refers to the change of the read-out against control, counted positive when it falls.
